Test results as given in the supplement of paper PMC11732987, “Enantioselective OTUD7B fragment discovery through chemoproteomics screening and high-throughput optimisation” (Communications Chemistry, 2025).

Assays:
Assay in all cases: log2 ratio of Biotin-Ahx-Ub-VS probe labelling (fragment/DMSO); higher = less target engagement (more negative = stronger competition), active = hit call of the paper (q ≤ 0.05, log2 ratio ≤ -1)
Settings in all cases: compound concentration: 200 uM; treatment time: 3 h
[1] = biological target: T1, USP19 (UniProt O94966)
T1 sequence (whole entry): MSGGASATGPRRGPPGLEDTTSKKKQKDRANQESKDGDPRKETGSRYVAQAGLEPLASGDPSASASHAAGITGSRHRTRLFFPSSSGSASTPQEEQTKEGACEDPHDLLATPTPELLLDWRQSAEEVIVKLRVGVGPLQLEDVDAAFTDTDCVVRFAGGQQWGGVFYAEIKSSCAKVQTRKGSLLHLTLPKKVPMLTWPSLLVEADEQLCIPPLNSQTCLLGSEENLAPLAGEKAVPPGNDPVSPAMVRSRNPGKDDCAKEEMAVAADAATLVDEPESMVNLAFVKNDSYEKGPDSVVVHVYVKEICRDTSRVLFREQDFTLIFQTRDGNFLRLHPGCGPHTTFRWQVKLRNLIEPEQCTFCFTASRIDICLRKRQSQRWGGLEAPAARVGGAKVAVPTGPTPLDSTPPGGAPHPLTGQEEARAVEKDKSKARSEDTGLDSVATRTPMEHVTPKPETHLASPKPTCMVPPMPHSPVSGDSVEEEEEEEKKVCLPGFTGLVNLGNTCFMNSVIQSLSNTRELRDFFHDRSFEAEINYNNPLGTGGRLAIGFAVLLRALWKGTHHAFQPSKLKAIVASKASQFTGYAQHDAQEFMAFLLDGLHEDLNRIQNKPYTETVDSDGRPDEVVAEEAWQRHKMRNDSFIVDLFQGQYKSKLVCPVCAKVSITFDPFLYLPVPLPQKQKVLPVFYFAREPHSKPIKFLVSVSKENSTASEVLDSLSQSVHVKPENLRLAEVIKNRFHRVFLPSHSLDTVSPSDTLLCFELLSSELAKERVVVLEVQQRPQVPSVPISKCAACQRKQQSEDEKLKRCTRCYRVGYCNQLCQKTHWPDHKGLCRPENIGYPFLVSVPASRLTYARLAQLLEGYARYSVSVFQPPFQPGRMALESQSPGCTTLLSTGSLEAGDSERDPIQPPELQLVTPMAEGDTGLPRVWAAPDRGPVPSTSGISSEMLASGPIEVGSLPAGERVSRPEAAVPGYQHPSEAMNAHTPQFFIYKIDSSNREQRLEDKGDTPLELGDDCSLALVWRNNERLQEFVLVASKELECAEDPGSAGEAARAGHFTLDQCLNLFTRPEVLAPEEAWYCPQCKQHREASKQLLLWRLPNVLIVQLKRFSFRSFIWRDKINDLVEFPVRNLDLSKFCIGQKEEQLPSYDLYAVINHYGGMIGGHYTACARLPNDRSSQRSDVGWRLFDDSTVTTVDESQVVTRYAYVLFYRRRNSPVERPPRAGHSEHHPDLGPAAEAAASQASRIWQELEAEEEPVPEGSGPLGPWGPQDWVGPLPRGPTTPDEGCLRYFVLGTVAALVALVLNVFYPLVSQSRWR
Summary of the method: (§1)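 Labelling with Biotin-Ahx-Ub-VS (0.5 µM final, 1 h) followed a 3 h triplicate treatment of HEK293T lysate (495 µg per sample, Tris/CHAPS/IGEPAL buffer with protease inhibitors) with fragment at 200 µM or vehicle. Labelled DUBs were NeutrAvidin-enriched, digested with LysC and trypsin, and run by diaPASEF LC-MS/MS. The values, average log2 fragment/vehicle ratios by unpaired t-test, come from global-median-normalised Spectronaut label-free quantities. Proteins with ≥2 unique peptides were used.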

[2] = biological target: T2, USP22 (UniProt Q9UPT9)
T2 sequence (whole entry): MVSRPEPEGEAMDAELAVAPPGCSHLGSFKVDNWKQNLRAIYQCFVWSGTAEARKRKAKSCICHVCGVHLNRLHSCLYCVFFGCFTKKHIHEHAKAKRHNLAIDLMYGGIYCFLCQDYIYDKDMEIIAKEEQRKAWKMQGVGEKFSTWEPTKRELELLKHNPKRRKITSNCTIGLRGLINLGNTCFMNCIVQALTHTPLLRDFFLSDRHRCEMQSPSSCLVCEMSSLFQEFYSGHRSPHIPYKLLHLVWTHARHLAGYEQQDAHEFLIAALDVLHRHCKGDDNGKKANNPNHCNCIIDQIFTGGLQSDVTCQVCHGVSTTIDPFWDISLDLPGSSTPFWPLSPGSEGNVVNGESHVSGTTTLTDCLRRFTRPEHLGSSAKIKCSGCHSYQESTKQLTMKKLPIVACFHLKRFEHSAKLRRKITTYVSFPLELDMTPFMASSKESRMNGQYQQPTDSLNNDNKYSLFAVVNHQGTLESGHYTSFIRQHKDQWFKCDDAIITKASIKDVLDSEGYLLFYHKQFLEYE
Summary of the method: as §1

[3] = biological target: USP24 (UniProt Q9UPU5)
Sequence of USP24 (Q9UPU5 whole entry): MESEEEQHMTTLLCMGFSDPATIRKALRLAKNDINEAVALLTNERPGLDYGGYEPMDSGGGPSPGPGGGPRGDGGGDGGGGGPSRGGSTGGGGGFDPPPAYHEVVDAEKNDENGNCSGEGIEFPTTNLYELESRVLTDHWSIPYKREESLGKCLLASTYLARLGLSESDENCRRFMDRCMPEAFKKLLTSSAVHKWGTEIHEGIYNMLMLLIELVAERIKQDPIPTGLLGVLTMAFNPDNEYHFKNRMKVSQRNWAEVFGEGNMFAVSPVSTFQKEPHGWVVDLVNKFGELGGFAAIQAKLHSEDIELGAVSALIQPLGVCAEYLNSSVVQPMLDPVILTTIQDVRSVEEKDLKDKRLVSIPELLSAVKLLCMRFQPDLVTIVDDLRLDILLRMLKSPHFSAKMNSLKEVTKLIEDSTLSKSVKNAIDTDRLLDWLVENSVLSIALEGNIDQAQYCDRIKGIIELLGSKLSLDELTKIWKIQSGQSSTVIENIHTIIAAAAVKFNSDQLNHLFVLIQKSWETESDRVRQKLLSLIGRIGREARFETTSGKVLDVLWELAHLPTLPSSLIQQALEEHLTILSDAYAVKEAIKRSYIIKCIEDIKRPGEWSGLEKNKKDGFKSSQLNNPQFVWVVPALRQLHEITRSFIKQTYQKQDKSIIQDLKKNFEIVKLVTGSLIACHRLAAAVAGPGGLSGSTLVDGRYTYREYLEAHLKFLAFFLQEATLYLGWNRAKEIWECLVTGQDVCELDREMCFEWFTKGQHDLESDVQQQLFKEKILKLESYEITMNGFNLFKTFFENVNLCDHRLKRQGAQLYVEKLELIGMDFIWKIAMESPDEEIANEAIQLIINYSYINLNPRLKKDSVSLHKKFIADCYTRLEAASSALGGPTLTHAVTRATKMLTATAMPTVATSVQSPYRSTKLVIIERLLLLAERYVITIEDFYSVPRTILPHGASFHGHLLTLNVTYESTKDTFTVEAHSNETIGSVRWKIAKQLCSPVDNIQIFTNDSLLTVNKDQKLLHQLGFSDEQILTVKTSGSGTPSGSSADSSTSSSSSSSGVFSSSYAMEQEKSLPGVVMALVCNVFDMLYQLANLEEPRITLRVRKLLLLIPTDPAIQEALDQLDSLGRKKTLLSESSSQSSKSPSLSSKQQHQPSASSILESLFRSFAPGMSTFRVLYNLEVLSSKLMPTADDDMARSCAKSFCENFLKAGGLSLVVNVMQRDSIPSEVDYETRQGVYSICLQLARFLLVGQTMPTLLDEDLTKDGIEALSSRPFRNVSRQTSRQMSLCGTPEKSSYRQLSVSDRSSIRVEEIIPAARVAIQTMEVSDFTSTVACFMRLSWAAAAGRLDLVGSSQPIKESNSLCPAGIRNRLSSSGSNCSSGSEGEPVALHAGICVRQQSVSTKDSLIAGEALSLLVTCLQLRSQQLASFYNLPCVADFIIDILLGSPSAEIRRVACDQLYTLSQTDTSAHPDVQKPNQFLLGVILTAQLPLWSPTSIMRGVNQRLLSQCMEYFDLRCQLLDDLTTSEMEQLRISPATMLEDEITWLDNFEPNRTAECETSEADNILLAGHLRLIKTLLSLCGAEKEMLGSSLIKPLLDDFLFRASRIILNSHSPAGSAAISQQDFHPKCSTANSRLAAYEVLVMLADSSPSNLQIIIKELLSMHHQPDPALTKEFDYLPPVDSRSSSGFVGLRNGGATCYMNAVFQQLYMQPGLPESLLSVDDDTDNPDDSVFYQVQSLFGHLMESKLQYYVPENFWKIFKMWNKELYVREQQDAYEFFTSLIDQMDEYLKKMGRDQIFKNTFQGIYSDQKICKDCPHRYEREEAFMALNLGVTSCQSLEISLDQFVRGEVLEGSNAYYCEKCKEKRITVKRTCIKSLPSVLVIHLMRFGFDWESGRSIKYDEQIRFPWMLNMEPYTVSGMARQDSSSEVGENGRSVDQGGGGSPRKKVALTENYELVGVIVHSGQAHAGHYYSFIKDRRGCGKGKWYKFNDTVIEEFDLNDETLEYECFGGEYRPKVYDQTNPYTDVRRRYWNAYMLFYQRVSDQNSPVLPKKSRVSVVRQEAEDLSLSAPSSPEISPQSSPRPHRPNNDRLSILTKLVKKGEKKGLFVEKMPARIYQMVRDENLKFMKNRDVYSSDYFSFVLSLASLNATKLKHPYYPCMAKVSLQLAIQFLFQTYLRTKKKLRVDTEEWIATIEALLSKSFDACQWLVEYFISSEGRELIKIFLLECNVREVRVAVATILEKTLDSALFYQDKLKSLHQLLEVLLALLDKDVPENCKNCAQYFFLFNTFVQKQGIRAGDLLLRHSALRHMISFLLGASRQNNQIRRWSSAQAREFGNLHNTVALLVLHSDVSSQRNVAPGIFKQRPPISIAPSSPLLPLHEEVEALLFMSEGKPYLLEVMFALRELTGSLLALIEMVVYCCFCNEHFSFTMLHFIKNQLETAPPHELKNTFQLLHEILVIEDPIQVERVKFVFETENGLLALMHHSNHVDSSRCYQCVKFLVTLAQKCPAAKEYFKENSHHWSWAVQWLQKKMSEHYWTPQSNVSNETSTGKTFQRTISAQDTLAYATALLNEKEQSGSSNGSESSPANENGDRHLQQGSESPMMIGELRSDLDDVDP
Summary of the method: as §1

[4] = biological target: T3, USP25 (UniProt Q9UHP3)
T3 sequence (whole entry): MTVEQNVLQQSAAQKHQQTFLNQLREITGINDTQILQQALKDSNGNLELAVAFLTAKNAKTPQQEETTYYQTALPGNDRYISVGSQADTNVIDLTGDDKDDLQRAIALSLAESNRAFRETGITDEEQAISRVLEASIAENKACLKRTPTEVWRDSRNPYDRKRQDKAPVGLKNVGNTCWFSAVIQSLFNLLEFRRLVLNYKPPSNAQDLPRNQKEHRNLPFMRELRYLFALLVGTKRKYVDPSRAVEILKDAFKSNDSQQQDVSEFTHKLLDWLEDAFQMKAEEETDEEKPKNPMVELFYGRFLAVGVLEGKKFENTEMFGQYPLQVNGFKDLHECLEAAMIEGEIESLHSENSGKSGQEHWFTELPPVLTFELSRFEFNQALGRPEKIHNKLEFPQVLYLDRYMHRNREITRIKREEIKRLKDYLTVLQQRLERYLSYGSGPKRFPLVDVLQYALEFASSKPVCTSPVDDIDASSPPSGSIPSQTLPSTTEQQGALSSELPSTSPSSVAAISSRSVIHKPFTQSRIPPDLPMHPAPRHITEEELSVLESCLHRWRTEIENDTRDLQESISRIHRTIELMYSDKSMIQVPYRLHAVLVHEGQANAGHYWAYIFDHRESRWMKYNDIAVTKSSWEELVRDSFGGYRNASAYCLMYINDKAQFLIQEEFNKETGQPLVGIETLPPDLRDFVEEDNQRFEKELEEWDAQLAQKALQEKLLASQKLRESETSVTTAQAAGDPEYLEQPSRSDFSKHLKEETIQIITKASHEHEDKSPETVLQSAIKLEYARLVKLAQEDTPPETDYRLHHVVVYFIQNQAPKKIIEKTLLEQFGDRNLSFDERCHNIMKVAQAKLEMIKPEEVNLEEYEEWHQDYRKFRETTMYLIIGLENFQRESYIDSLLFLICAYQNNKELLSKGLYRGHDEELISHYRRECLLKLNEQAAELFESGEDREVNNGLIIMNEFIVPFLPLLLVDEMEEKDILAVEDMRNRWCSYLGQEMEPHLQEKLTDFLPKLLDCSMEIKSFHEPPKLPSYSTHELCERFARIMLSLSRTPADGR
Summary of the method: as §1

[5] = biological target: T4, USP28 (UniProt Q96RU2)
T4 sequence (whole entry): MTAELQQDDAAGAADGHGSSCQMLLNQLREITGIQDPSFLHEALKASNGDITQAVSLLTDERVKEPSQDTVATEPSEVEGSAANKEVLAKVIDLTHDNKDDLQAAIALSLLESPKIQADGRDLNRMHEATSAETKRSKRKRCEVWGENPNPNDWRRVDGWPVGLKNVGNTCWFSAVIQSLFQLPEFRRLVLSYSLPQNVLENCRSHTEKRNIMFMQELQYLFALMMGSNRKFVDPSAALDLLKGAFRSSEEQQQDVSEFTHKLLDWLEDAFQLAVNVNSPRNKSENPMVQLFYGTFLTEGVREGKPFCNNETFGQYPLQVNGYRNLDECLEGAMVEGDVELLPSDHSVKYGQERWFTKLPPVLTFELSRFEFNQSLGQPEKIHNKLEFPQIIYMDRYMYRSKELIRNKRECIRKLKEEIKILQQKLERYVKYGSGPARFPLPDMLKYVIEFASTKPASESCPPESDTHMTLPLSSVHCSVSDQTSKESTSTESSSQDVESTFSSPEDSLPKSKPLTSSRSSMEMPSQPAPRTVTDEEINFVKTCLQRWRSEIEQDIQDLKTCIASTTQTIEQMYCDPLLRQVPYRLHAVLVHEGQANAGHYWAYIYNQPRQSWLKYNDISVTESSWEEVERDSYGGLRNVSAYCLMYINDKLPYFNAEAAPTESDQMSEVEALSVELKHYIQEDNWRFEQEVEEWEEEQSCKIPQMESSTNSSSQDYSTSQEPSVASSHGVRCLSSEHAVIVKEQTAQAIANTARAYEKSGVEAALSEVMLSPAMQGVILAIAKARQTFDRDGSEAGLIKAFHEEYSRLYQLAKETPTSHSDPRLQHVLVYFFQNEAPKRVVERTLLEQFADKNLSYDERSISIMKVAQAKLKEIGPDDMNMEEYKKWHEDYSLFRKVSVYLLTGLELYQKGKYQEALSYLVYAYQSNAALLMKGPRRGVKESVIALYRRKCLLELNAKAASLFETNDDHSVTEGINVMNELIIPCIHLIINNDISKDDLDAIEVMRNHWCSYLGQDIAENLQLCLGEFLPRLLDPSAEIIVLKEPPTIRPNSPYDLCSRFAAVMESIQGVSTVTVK
Summary of the method: as §1

Measured: log2 ratio of Biotin-Ahx-Ub-VS probe labelling

O=C(CCl)NCc1cccc(N2CCCC2=O)c1
inactive: [1] 0.025 | [2] 0.303 | [3] 0.00291 | [4] -0.383 | [5] -0.252
